Results on 133 sequences are retold here after PubChem BioAssay AID1159506 (National Center for Advancing Translational Sciences (NCATS), 2015).

Over roughly 59,000 sequences, the read-out has its median near -0.00055; the lowest 2% begin near -2. The sample as a whole holds a higher share of the lowest values than the screen did.

The nature of the experiment: Identification of proteins required for the processing of the EWS-FLI1 nascent transcript.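 Note: robust z of luciferase light less the median z of siRNAs with the same seed.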 The conditions noted are these: TC32 Ewing sarcoma NR0B1-luc vs CMV-luc (EWS-FLI1 target promoter against control promoter), 48 h; screened at 20 nM (by protocol). The procedure: Ewing sarcoma (ES) cells depend on the EWS-FLI1 fusion transcription factor for cell survival. Using an assay of EWS-FLI1 activity and genome-wide siRNA screening we have identified proteins required for the processing of the EWS-FLI1 nascent transcript. Parallel genome-wide siRNA-mediated RNAi screens were conducted in Ewing sarcoma TC32 cell lines expressing a luciferase (luc) reporter protein driven by either the promoter of the EWS-FLI1 target gene NR0B1 (TC32-NR0B1-luc) or the CMV promoter (TC32-CMV-luc). Luciferase activity was assessed 48 hours post siRNA-transfection.
Twenty microl of serum-free media containing Lipofectamine RNAiMax (0.05 microl) was added to wells containing siRNA (0.8 pmol). Lipid and siRNA were allowed to complex for 45 min at ambient temperature before addition of 600 cells in RPMI-1640, 20% FBS to yield final transfection mixtures containing 20 nM siRNA in RPMI-1640, 10% FBS. Luciferase expression was measured using OneGlo (Promega, Madison, WI). The genome-wide screening campaign was conducted using Ambion's human genome library version 4.1 (Ambion, Austin TX). This library targets approximately 21000 human genes, three siRNAs per gene. Each siRNA is arrayed in an individual well of a 384-well plate. Parallel transfections were conducted in TC32-NR0B1-luc and TC32-CMV-luc cell lines and luciferase expression (OneGlo, Promega) was assayed 48 h later on a PerkinElmer Envision 2104 Multilabel plate reader (PerkinElmer, Waltham, MA). Qiagen's AllStars Negative control was incorporated on all screening plates for normalization (16 wells per plate). Qiagen, Germantown, MDsiGL4 was incorporated as a positive transfection control (16 wells per plate) on all plates. […] The raw luciferase data for the NR0B1- and CMV-luc screens were normalized and z-score-MAD transformed using standard methods (Chung et al., 2008). The miRNA-like seed sequence of every siRNA was determined and the median z-score for all siRNA sequences with the same seed sequence was calculated. This z-score was subtracted from the z-score associated with each siRNA with that seed sequence to generate a seed-adjusted z-score value (Z) that was used when the results for the three siRNAs corresponding to each gene were compared (Marine et al., 2012)
Take UAGGUUGCAUCAUAGAGGG against CFL1: the seed-corrected z-score was -2.11.

AUAAAACUCAUCUGAGUCC against CYP11B2: the seed-corrected z-score was 0.754.

UACAUUGACAGCAUAUCCU against NSDHL: the seed-corrected z-score was 0.882. Next, UUUCAAUUUAGUUUGAUGA against LOC728147: 0.0773; UCAUCGUCUACUUCCAUUG against BPTF: -1.63. As for UUCGAUGAAGAAACUCUGC against DOCK11, the seed-corrected z-score was found to be 0.27. As for UUCCUUGUUAGCACAGACC against GSR, the figure is -0.669; as for UCAGGGCUCAGACAGGACU against TSC22D3, -2.02; as for UCCGUUUUUGAGAAACUUG against PNLDC1, -0.423. Next, UCUGGAUCUGGUUUGCUGC against ZBTB3: -1.18; UAGCUUGAUAAUAACCAGC against EMC8: 0.529; UCCAUGUUGACUAAGAUUC against GRHL3: -0.595. As for UCUGGAGUGUUUGGGCUGC against CICP18, the figure is -3.73; as for UAUUAUCCAGGAUUAAUUC against TMED5, 0.444. In the case of UCAUAGUCGAUCACCACUG against COL23A1, the seed-corrected z-score was -0.458.

Regarding AUUCUUCUAGGCAUUGCCC against PDE6D, the seed-corrected z-score is 0.469. For the sequence AUAUCUUCGAAAGUAAAUC against RPF2P1, the seed-corrected z-score is 1.14. With UAGUUGUCCUUCAUAAUUC against CCDC67, the seed-corrected z-score was -2.53.

For UUCGAUCACCAUAUACUCC against KCNA3, the seed-corrected z-score is 0.36. The sequence AUUGCUCUGAAGUGAAUUC against LMO4 came in with a seed-corrected z-score of -0.726. UACUUUCAUAUGCAGGUCC against PCDH8: the seed-corrected z-score stood at -1.4. As for UUUCCGGAUCAGACCGUGC against RPS29, the figure is 1.1; as for UCCAAGGUCAGUGUGAUCC against ZDHHC23, 0.574. As for AUAGAUACAGGUGAUGCAG against EGLN2, the figure is 1.45; as for UGGUUGAUCAAUGCGAUAG against C11orf54, -0.331; as for AUGAUGUUCACGAUGAUGG against SYT7, -2.72. Next, UAAACAGUGAUUGCACCAC against ZNF497: -1.22; AAACGUACCUUGUCAUUCC against TXK: -0.645; UAUGUACUUCAGGCGCCUG against SLC35A2: 0.271.

The sequence AACUGUUCCAUCGACUUGG against RASAL1 gave a seed-corrected z-score of -0.492. Next, UAUUUAUUAGAAACAUGGG against ZNF415: -2.45; UAUCAUAUGAUGCAUAAGC against ANGPTL5: 0.711. Next, UGAGUCAAUGAUGCGCUUC against SFN: 2.54; AAAGGCCCAACAUCUGACU against ZDHHC8P1: 0.314; UCUGGAUGGAGGUUUGUUC against SLC38A10: 1.34. Next, UUCCGACUCGCUGAAGUGC against RPS6KA4: 0.407. Consider UUAAUGAUAAACACGUCUU against LMX1A, for which the seed-corrected z-score amounted to -0.388.

As for AAGGUUGCUAUACGUGGGC against C19orf35, the seed-corrected z-score was -2.85.

For AUGAUGCUAGGGUCGGUGC against E2F2, the seed-corrected z-score was -0.689. Next, UGUGGAUUCGCAUUCGUGC against WNT10B: -0.172; UUAAGUAUUGGAUUUCAUA against DEFB116: 0.226. In the case of UUCUUUUUGUCCAAACUCU against SLC25A25, the seed-corrected z-score was -0.247. Regarding UUGACAGCAAUCACAGUGG against AWAT2, the seed-corrected z-score came to 0.583. On to UAUGUACAUGCAGCAGGCC against PVRL4, for which the seed-corrected z-score was -0.603.

Take AAAUAAUCCUGUCUACUCC against BOD1: the seed-corrected z-score is 0.629. Next, AACUGAACAUUUAUAGAGC against MTERF2: 1.28; AUACCUGCAGUGAACAUUU against ECH1: -3.28; UAUGCGUUUUGGAGAUUCC against PARP8: -0.784.

As for UACAGGGACACCACCUUGC against BOK, the seed-corrected z-score is -0.14. As for UCUGAGAUAACAGUUCCUG against LOC644681, the figure is -0.647; as for UUCUGAAACAAGCCCUUGC against CCDC103, -2.08; as for AACUCCGUCAGUUCCUUCC against FAM167A, 0.463. As for ACAGUAUCCUCAGAUGUCC against SHROOM2, the figure is 0.0618; as for UGUUAUUGAAGAUGUCAGC against SLF2, -2.1; as for AAAAGUAUUACAAAAAGUG against MYOD1, -0.532.

Regarding AAAGUUUAAGCAACCGUCG against RPS23P8, the seed-corrected z-score is 1.69. Turning to AGUUCACUAAGUCAAUAGC against TMEM44, the seed-corrected z-score is -1.14. As for UUAUGGGCUCUGAUGACCG against DIP2C, the figure is 0.0672; as for UUUGGUAGAAAAUUGCAGA against FJX1, -0.707; as for UUGUAUUCCCUUGUGGUCC against KHDRBS1, -2.93. Next, UUAUGCUAAAAUCUACUCC against TNKS2: -1.04; UCUAGGAAAAGGACUCGGC against IKZF2: 0.168; AAACACUCCACUGAUGUGC against IFT140: -0.256.

As for AAGCUUCUUAACUUCAUUC against RPL14P1, the seed-corrected z-score was -3.84.

As to UUCCGGUAGAAGAUGAGCC against SHMT2, the seed-corrected z-score is 0.314. Next, UAGCUGUCGAACACCCAGG against PDDC1: 1.63; UCAUUUUCGACCACCUUUC against WBSCR16: -0.738.

Take AAAUGUACAGGGAUCCAGG against ACCSL: the seed-corrected z-score was -2.2. On to UGAACUGCCUGGUCUGUCG against PDE6G, for which the seed-corrected z-score was -0.214. Next, UGUUGACAAACCAUCUUUC against PDPN: 0.381; UUCGAGAGACUGACAUGCG against SYT14P1: -0.0146.

Regarding UAGACUAGAAUGGUCACUC against DDIAS, the seed-corrected z-score was 0.728. AUACUGGUUAGAAUCAGAC against EVI5 displayed a seed-corrected z-score of -0.0438. Next, UUGGAGAUAAGGGUUCUUG against MSTO1: -2.21; UCGUCUAAAAUGACUAACG against SACS: 0.485; UGCAGAUGCGGAAAGCUGC against LOC388692: 0.336. Turning to AUCUUGGACAGAUAUAAUC against RNF126, the seed-corrected z-score is -2.4. Regarding UAGGCUUAGAGGUCCCAGC against LACRT, the seed-corrected z-score was 2.39. As for UGCCUGUAAAGCCGUCUCC against LINC00705, the figure is -0.731; as for UUCCUUAGCACCAUUGAUG against MMADHC, 1.09; as for UUCCUGAUUAGUAAUGUCG against RAB5B, 0.136. Next, UGGAGUAUGAGUCCCAUUC against MTPAP: -15.6; UAAUCUAUUGAUAUGCUGG against SLC25A32: 0.699; ACAUCUAUCACAUCUAAGG against ZC3H13: 0.428. With AACCUGAUAAUAACCAGAU against FAM96A, the seed-corrected z-score was 0.457. On to UGGUCUAAGGCUUUGAUGC against KLK2, for which the seed-corrected z-score is -0.348. As for UUGGUAGGCAUCGUAGUAG against CLDN2, the figure is 0.894. As for UUCUUCUCGGCCUGUUUCC against RPL13A, the figure is 0.511; as for AUGUAUUCCAUUCUCACCG against GRSF1, -4.16; as for UUGGUGACUGUGCGCAUCC against TACR2, -0.41.

Consider UGUAGUACACUCUUGUUCU against GOLGA8G, for which the seed-corrected z-score was -0.318.

In the case of UAAAAUACCCACGUGGUUC against TMEM150A, the seed-corrected z-score stood at 0.686. As to AUUGCAGUCACGAUGAUGG against OR52I2, the seed-corrected z-score is -1.16. For UUCUCACUCAUGUUGCCUC against ZNF768, the seed-corrected z-score was 0.198. Take UCAUCUAGAAGAAUAUUCU against SGK494: the seed-corrected z-score was 0.387. On to UAAAUAGUUCUCGUCUUUC against EHF, for which the seed-corrected z-score stood at 0.511. As for UUCGUAUUAAGAACUGCAG against PSMD1, the figure is -2.79; as for UUAUAAUCUACAUGCUUUC against MRPS18C, 0.39. As for AAACUGUGCAAAAGUCUCU against APCDD1L-AS1, the figure is -0.722.

Sequence UUUCAUCCUAGAAACUCCC against SLC45A3 registered a seed-corrected z-score of 0.412.

For UACAGGCUAAAUACACUCC against ANAPC13, the seed-corrected z-score is -2.73. Next, UGUGCCUUUCUGACGAUGG against SBK2: 0.535; UUGUAGACCAUGUUGGAGC against POLE: -0.71. In turn, UUACUGGGAAUAGCACUGC against ITGA5 returned a seed-corrected z-score of 0.318. As for AGCUGGAUCAUUUCUACAG against PKDCC, the figure is -2.45; as for UUAACAUGCAAGAAAUGUC against SPO11, 2.19.

In turn, AUCGUUCACGUCUUGAUCC against CPSF6 registered a seed-corrected z-score of -0.744. As for AAACUUGUACACGUUCUUG against RPN2, the figure is 1.31; as for AUCGUCCCAGUAAAUGUCC against BEST3, -0.819; as for UAGGUCAAGAUAACCAUGC against OR8K1, -13.9. Sequence UAUUUGAAGCUCCAGGGUG against FBXL15 gave a seed-corrected z-score of 0.429. As for UUAGGCUCUUUGUAUGUCC against ELOVL4, the figure is 0.198. As for UUGCAUGCAAUGGUGAGGC against S100A10, the figure is -1.4. With UGUUGUUUACGUUCGAUUG against ADD3, the seed-corrected z-score amounted to -0.745.

As to AUAAGUUGCAGCAAAAUCC against MAB21L1, the seed-corrected z-score was -0.725. As for UGUUGUAGUAGUAACGCAG against LOC390937, the figure is -3.19; as for UUUAUCCUCAAAACUCUCC against C6orf10, 0.952. Next, UCAAGUGUAUCAGUUUUCG against KSR2: 0.704. The sequence UUUCUUAGAAAUGAGGUGA against OVOL1 showed a seed-corrected z-score of -0.287.

For the sequence AUAUUUCAUAUAGGCGAUG against PLA2G10, the seed-corrected z-score came to -0.215. UAAGGAUAUUUGCUAAGGC against HMGCLL1: the seed-corrected z-score amounted to -0.796.

Take UACUCUCACAGCUUGCACC against KCTD18: the seed-corrected z-score is -0.258. Next, UUUGAGCUUUCCUUAUUCC against CEP97: 0.381; UUCUUUCUCACGGUCACUC against LOC728445: -0.746.

For the sequence UUUCUCAUCAAAGAACUCC against PPP2R1A, the seed-corrected z-score is -0.546. Next, UGUUGUAGCACUUGGCUUU against IFITM5: -3.59; UGUACAUAGACGGUGAGGC against CD200: 0.299; UAGAUGUUGACGCCCAUGG against MRPL54: 0.63. The sequence UGCAAUAGCAGAGUAUUCC against UBE2Q1 came in with a seed-corrected z-score of 0.662. Next, UUCUGCGUCACUUUCUACC against CRNKL1: -0.902; AGCUGUUCAAUGUCAAAGC against INMT: -4.2. As for UGUUUCUACCCUUUGCUCC against FAM174B, the figure is -0.127. For the sequence AAGAUAGUCAAGCAUGUGC against ELMO3, the seed-corrected z-score was 0.733.
